# Assay results taken from the antibiotic and cytotoxicity screens of Wong et al. (2023).
# The whole screen tested about 39,000 compounds, of which about 3,300 (8.5%) were called active. What follows is part of a selection rich in actives, with near analogues and random picks from the rest.
# Test system: HepG2
# Test: cytotoxicity call (relative viability < 0.9)
# Conditions: 10 µM
row,SMILES,cytotoxicity call
1,CC(C)NC(=O)N(C)C[C@H]1Oc2ccc(NC(=O)CCCN(C)C)cc2CC(=O)N([C@@H](C)CO)C[C@@H]1C,inactive
2,NC1(C#Cc2cncc(C(=O)N3CCOCC3)c2)CCCCC1,inactive
3,c1cn2c3c(n1)CCCc3c1cc(C3CCCCC3)ccc12,inactive
4,C=CCNC1=C2C[C@@H](C)C[C@H](OC)[C@H](O)[C@@H](C)/C=C(\C)[C@H](OC(N)=O)[C@@H](OC)/C=C\C=C(/C)C(=O)NC(=CC1=O)C2=O,active
5,C[C@H]1CN([C@@H](C)CO)C(=O)c2c(c3ccccc3n2C)-c2ccccc2CO[C@H]1CN(C)Cc1ccc(Oc2ccccc2)cc1,inactive
6,C[C@H]1CN([C@@H](C)CO)C(=O)c2cccc(NC(=O)c3nc4ccccc4s3)c2O[C@H]1CN(C)Cc1ccc(C(=O)Nc2ccccc2N)cc1,inactive
7,COCC#Cc1ccc2c(c1)O[C@H](CN(C)Cc1ccc(F)cc1)[C@H](C)CN([C@@H](C)CO)S2(=O)=O,inactive
8,COCCNCCn1cnc2c1c(=O)[nH]c(=O)n2C,inactive
9,COC[C@H]1C[C@@H](c2nc(-c3ccc4c(c3)COc3cc5c(ccc6[nH]c([C@@H]7CC[C@H](C)N7C(=O)[C@@H](NC(=O)OC)C(C)C)nc65)cc3-4)c[nH]2)N(C(=O)[C@H](NC(=O)OC)c2ccccc2)C1,inactive
10,O=c1n(-c2ccccc2)c(=O)n2n1CC(COc1ccccc1)=C1[C@@H](CCc3ccccc3)OB(O)C[C@@H]12,inactive
11,O=C1O[C@@H](c2ccccc2)[C@@H](c2ccccc2)N2[C@@H](c3ccccc3OCCO)[C@]3(C(=O)Nc4ccc(C#CC5(O)CCCCCC5)cc43)[C@@H](C(=O)O)[C@H]12,inactive
12,C[C@H](CO)N1C[C@H](C)[C@H](CN(C)Cc2ccncc2)Oc2ccc(NS(=O)(=O)c3ccc(F)cc3)cc2CC1=O,inactive
13,C[C@@H]1CCCCO[C@H](CN(C)S(=O)(=O)c2ccc(F)cc2)[C@@H](C)CN([C@@H](C)CO)C(=O)c2cc(NC(=O)C3CCCCC3)ccc2O1,inactive
14,C[C@@H]1CN([C@@H](C)CO)C(=O)c2cc(NS(=O)(=O)c3cccs3)ccc2O[C@@H](C)CCCCO[C@@H]1CN(C)C(=O)NC1CCCCC1,inactive
15,NC(Cc1cc(I)c(Oc2ccc(O)c(I)c2)c(I)c1)C(=O)[O-].[Na+] [LIOTHYRONINE (L- isomer) SODIUM ],active
16,CC(C)NC(=O)N(C)C[C@@H]1OCCCC[C@@H](C)Oc2ccc(NC(=O)Nc3cccc4ccccc34)cc2C(=O)N([C@H](C)CO)C[C@@H]1C,inactive
17,Cc1noc(C)c1NC(=O)N(C)C[C@@H]1Oc2ncc(C#CCN(C)C)cc2C(=O)N([C@@H](C)CO)C[C@H]1C,inactive
18,C[C@@H]1CN([C@H](C)CO)C(=O)c2cccc(NC(=O)CCCCCC(=O)Nc3ccccc3N)c2O[C@@H]1CN(C)Cc1ccc(-c2ccccc2)cc1,active
19,CN[C@@H]1[C@@H](C)O[C@@H](O[C@H]2[C@H](C)O[C@@H](O[C@@H]3/C(C)=C/C[C@@H]4C[C@@H](C[C@]5(C=C[C@H](C)[C@@H](C(C)C)O5)O4)OC(=O)[C@@H]4C=C(C)[C@@H](O)[C@H]5OC/C(=C\C=C\[C@@H]3C)[C@]54O)C[C@@H]2OC)C[C@H]1OC,active
20,C[C@@H]1CCCCO[C@@H](CN(C)S(=O)(=O)c2ccccc2)[C@@H](C)CN([C@@H](C)CO)C(=O)c2cc(NS(=O)(=O)c3cn(C)cn3)ccc2O1,inactive
21,Cc1ccc(S(=O)(=O)Nc2cccc3c2O[C@@H](CN(C)S(=O)(=O)c2ccc(F)cc2)[C@@H](C)CN([C@@H](C)CO)C3=O)cc1,inactive
22,C[C@H](CO)N1C[C@H](C)[C@@H](CN(C)C(=O)Nc2ccc(C(F)(F)F)cc2)Oc2ccc(NC(=O)Cn3cnnn3)cc2CC1=O,inactive
23,CO[C@H]1C[C@@H](C[C@@H](C)[C@H]2CC(=O)[C@H](C)/C=C(\C)[C@@H](O)[C@H](OC)C(=O)[C@H](C)C[C@H](C)/C=C/C=C\C=C(C)[C@H](OC)C[C@@H]3CC[C@@H](C)[C@@](O)(O3)C(=O)C(=O)N3CCCC[C@H]3C(=O)O2)CC[C@H]1OC(=O)C(C)(CO)CO,active
24,CC[C@@H](Sc1n[nH]c(=O)[nH]c1=O)C(=O)O,inactive
25,CO[C@@H]1[C@@H](O[C@@H]2O[C@H](C)[C@@H](O[C@H]3C[C@@](C)(O)[C@@H](O)[C@H](C)O3)[C@H](N(C)C)[C@H]2O)[C@@H](CC=O)C[C@@H](C)[C@@H](O[C@H]2CC[C@H](N(C)C)[C@@H](C)O2)/C=C/C=C/CC(C)OC(=O)C[C@H]1OC(C)=O (some centres undefined),inactive
26,C[C@@H]1CN([C@@H](C)CO)C(=O)c2cc(-c3cncnc3)cnc2O[C@@H]1CN(C)C(=O)CN1CCOCC1,inactive
27,COC1C(O)CC(=O)OC(C)CC=CC=CC(O)C(C)CC(CC=O)C1OC1OC(C)C(OC2CC(C)(O)C(OC(=O)CC(C)C)C(C)O2)C(N(C)C)C1O (centres undefined) [KITASAMYCINS [A1 shown] ],inactive

row,SMILES,cytotoxicity call
1,Cc1noc(C)c1NC(=O)Nc1ccc2c(c1)C(=O)N([C@@H](C)CO)C[C@@H](C)[C@H](CN(C)Cc1ccccc1)OCCCC[C@H](C)O2,inactive
2,COc1ccc(NC(=O)Nc2cccc3c2O[C@@H](CN(C)Cc2ccc(C(F)(F)F)cc2)[C@H](C)CN([C@@H](C)CO)C3=O)cc1,inactive
3,CCC(C)C(=O)OC1CCC=C2C=CC(C)C(CCC3CC(O)CC(=O)O3)C21 (centres undefined),active
4,COc1ccc(CNC(=O)C[C@@H]2C[C@H]3c4cc(NS(=O)(=O)c5ccc(F)cc5)ccc4O[C@H]3[C@@H](CO)O2)cc1,inactive
5,CC(C)c1c(O)ccc2c1CCC1C(C)(C)CCCC21C (centres undefined),inactive
6,O=P(O)(O)CN1CCN(CP(=O)(O)O)CCN(CP(=O)(O)O)CCN(CP(=O)(O)O)CC1,inactive
7,COc1ccc(CN(C)C[C@H]2Oc3ccc(NC(=O)Nc4ccc(C(F)(F)F)cc4)cc3C(=O)N([C@H](C)CO)C[C@H]2C)cc1,active
8,C[C@@H]1CN([C@@H](C)CO)C(=O)Cc2cc(NC(=O)Cc3ccccc3)ccc2O[C@H]1CN(C)Cc1ccc(C(F)(F)F)cc1,inactive
9,C=CCC[C@H](Cc1ccc(F)cc1)C(=O)OC[C@H](Cc1c[nH]c2ccccc12)NC(=O)[C@H](CC=C)CC(=O)N[C@@H](CO)Cc1ccccc1,inactive
10,Cc1ccc(S(=O)(=O)Nc2ccc3c(c2)C(=O)N([C@@H](C)CO)C[C@@H](C)[C@@H](CN(C)C(=O)Nc2ccc(C(F)(F)F)cc2)OCCCC[C@H](C)O3)cc1,inactive
11,COc1ccc(S(=O)(=O)Nc2ccc3c(c2)C(=O)N([C@@H](C)CO)C[C@@H](C)[C@H](CN(C)S(=O)(=O)c2ccccc2)O3)cc1,inactive
12,Cc1noc(C)c1NC(=O)Nc1ccc2c(c1)C(=O)N([C@H](C)CO)C[C@@H](C)[C@@H](CN(C)C(=O)Nc1ccccc1)OCCCC[C@@H](C)O2,inactive
13,C[C@@H]1CN([C@H](C)CO)C(=O)Cc2cc(NC(=O)Cn3cnnn3)ccc2O[C@H]1CN(C)S(=O)(=O)c1ccc(F)cc1,inactive
14,COc1ccc(N(C(=O)CSc2ncccn2)[C@@H](C(=O)NCCc2ccccc2)c2cccs2)cc1Cl,inactive
15,CCCCC(=O)c1ccc(O)cc1,inactive
16,C[C@H]1CN([C@@H](C)CO)C(=O)Cc2cc(NC(=O)Cn3cnnn3)ccc2O[C@@H]1CN(C)C(=O)Nc1ccc(C(F)(F)F)cc1,inactive
17,Cc1ccc(S(=O)(=O)Nc2ccc3c(c2)C(=O)N([C@@H](C)CO)C[C@H](C)[C@@H](CN(C)C(=O)Nc2cccc4ccccc24)OCCCC[C@@H](C)O3)cc1,inactive
18,Cc1ccc(S(=O)(=O)N(C)C[C@@H]2Oc3ccc(NC(=O)Nc4ccc(C(F)(F)F)cc4)cc3C(=O)N([C@@H](C)CO)C[C@@H]2C)cc1,inactive
19,Cc1ccc(S(=O)(=O)N(C)C[C@@H]2OCCCC[C@H](C)Oc3ccc(NC(=O)Nc4ccccc4)cc3C(=O)N([C@H](C)CO)C[C@H]2C)cc1,inactive
20,C1CC(N2CCNCC2)C1,inactive
21,C=C(C(=O)O)[C@@H](CCCCCCOC(=O)C(=O)OCCCCCC[C@@H](C(=C)C(=O)O)C(=O)O)C(=O)O,inactive
22,Cc1cn([C@H]2O[C@@H](CO)[C@H](O)[C@H]2F)c(=O)[nH]c1=O,inactive
23,Cc1ccc(S(=O)(=O)N(C)C[C@@H]2OCCCC[C@H](C)Oc3ccc(NC(=O)Nc4ccc(C(F)(F)F)cc4)cc3C(=O)N([C@@H](C)CO)C[C@@H]2C)cc1,inactive
24,C[C@H]1CN([C@@H](C)CO)C(=O)Cc2cc(NC(=O)Nc3ccc(F)cc3)ccc2O[C@H]1CN(C)CC1CCCCC1,active
25,CC(C)(C)OC(=O)CC[C@@]12N=C(c3ccc(OCCCO)cc3)O[C@@H]1c1ccccc1CN(C(=O)c1ccccc1)C2=O,active
26,C[C@@H]1CN([C@H](C)CO)C(=O)c2cc(NC(=O)Nc3ccc(F)cc3)ccc2O[C@@H](C)CCCCO[C@H]1CN(C)S(=O)(=O)c1ccc(F)cc1,active
27,CO[C@@H]1[C@@H](O[C@@H]2O[C@H](C)[C@@H](O[C@H]3C[C@@](C)(O)[C@@H](OC(=O)CC(C)C)[C@H](C)O3)[C@H](N(C)C)[C@H]2O)[C@@H](CC=O)C[C@@H](C)[C@@H](O)/C=C/C=C/CC(C)OC(=O)C[C@H]1OC(C)=O (some centres undefined),active
